This passage reports normalized growth results from PubChem BioAssay AID1159580 (chemical genetic matrix, 2015).

The campaign covered roughly 5,500 compounds. About 2,000 (36%) were called active. Inconclusive results (about 18%) are left out. This is one part of the list. Unmarked numbers belong to inactive results. No stated cut-off is given here; in the data, active means normalized growth mostly below about 0.91 (no sharp cut-off); inconclusive means no clear call, values can overlap the other calls; inactive means mostly above about 0.92.

The nature of the assay: chemical genetic growth profiling, strain panel (AID 1159580).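 Further: tested at 20 µM; growth read once vehicle control cultures reached saturation at 30 °C; 1 = growth at the plate median or of vehicle wells; lower values mean less growth of the strain.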 To be noted: S. cerevisiae deletion strains, growth OD.
[1] abbreviates: locus YAL040C, strain CLN3, active compounds read low.
Where [2] appears, read: locus YCL061C, strain MRC1 (second series), active compounds read low.
The mark [3] stands for this setting: locus YDR363W, strain ESC2, active compounds read low.
[4] abbreviates: locus YER002W, strain NOP16, active compounds read low.
Where [5] appears, read: locus YNL175C, strain NOP13, active compounds read low.
Where [6] appears, read: locus YNL197C, strain WHI3, active compounds read low.
The mark [7] stands for this setting: locus YNL224C, strain SQS1, active compounds read low.
[8] abbreviates: locus YOR083W, strain WHI5 (second series), active compounds read low.
Setting [9] is: locus YPL055C, strain LGE1, active compounds read low.
[10] abbreviates: locus YPL241C, strain CIN2, active compounds read low.
Where [11] appears, read: locus YMR307W, strain GAS1, active compounds read low.

Consider `N#Cc1c(-c2ccccc2)no[n+]1[O-]`, for which the normalized growth reads like this: (locus YAL013W, strain DEP1, active compounds read low) 0.942; under setting [1], 0.674 (active); under setting [2], 0.995; under setting [3], 1; under setting [4], 0.85 (active); (locus YNL153C, strain GIM3, active compounds read low) 0.515 (active). Further, the normalized growth reads like this: under setting [5], 0.774 (active); under setting [6], 0.902; under setting [7], 0.926; under setting [8], 0.253 (active); under setting [9], 0.953; under setting [10], 1.

Turning to `Cc1ccc(O)c(N=Nc2ccccc2)n1`, the normalized growth by setting is: under setting [1], 0.96; under setting [2], 0.934 (active); under setting [3], 0.896; under setting [4], 1.03; (locus YJR075W, strain HOC1, active compounds read low) 0.855 (active); under setting [11], 0.984. The normalized growth was 0.985 under setting [5]; 0.977 under setting [6]; 0.993 under setting [7]; 0.738 (active) under setting [8]; 0.425 (active) under setting [9].

In the case of `NC1CCN(c2cccc(Cl)n2)CC1`, the normalized growth is 1.01 under setting [1]; 1 under setting [2]; 1.01 (locus YDR150W, strain NUM1, active compounds read low); 1.01 under setting [3]; 0.991 under setting [4]; 1.01 (locus YGR078C, strain PAC10, active compounds read low). In addition, the normalized growth reads like this: under setting [11], 1.02; (locus YNL128W, strain TEP1, active compounds read low) 1.01; under setting [5], 0.991; under setting [6], 1; under setting [7], 1.01; (locus YNL322C, strain KRE1, active compounds read low) 0.984. For the same molecule, the normalized growth is 0.991 under setting [8] and 1 under setting [10].
